PubChem BioAssay (Tox21)
Records with an inconclusive call do not appear. Activity calls are given as the source filed them. Calls come from the whole dose curve; as a rule, active = well fitted curve in the direction sought with a large enough effect in the repeat runs; inconclusive = weak or mixed curves; inactive = no such curve, though single readings can be large; an effect the other way counts as inactive or inconclusive.

Legend:
[1] = qHTS RealTime-Glo MT Cell Viability Assay in HepG2 cells - 40 hour (AID 1224870); note: nearly all actives have a fitted effect of over 50% in size
Procedure, shortened: (§1)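 HepG2 cells (600/well) mixed with RealTime-Glo MT reagent, settled 5 h at 37 C/5% CO2 before compound addition. Nonlytic NanoLuc luminescence from viable-cell prosubstrate reduction read repeatedly during 40 h treatment at 37 C.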

[2] = A CellTox Green Cytotoxicity Assay to monitor cytotoxicity in HEK293 cells - 40 hour (AID 1224871); note: nearly all actives have a fitted effect of over 45% in size; note: potency is the fitted concentration of half-maximal effect
Procedure, shortened: (§2)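 Cytotoxicity was tracked continuously in HEK293 cells by a DNA-binding dye excluded from viable cells. Compounds were transferred in DMSO 5 h after seeding; fluorescence was recorded at intervals up to 40 h.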

[3] = qHTS RealTime-Glo MT Cell Viability Assay in HEK293 cells - 16 hour (AID 1224872); note: nearly all actives have a fitted effect of over 50% in size; note: potency is the fitted concentration of half-maximal effect
Procedure, shortened: (§3)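 HEK293 cells seeded with NanoLuc/prosubstrate reagent, rested 5 h at 37 C, then dosed and kept at 37 C up to 40 h. Nonlytic real-time luminescence from viable cells read at 0, 8, 16, 24, 32 and 40 h.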

[4] = qHTS RealTime-Glo MT Cell Viability Assay in HepG2 cells - 8 hour (AID 1224873); note: nearly all actives have a fitted effect of over 55% in size
Procedure, shortened: as §1

[5] = qHTS RealTime-Glo MT Cell Viability Assay in HEK293 cells - 40 hour (AID 1224874); settings: RealTime-Glo luminescence; max response: stronger effect = lower value; note: nearly all actives have a fitted effect of over 50% in size; note: potency is the fitted concentration of half-maximal effect
Procedure, shortened: (§4)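 Nonlytic bioluminescent viability monitoring. HEK293 at 600 cells/well with reagent; 5 h settle; compound transfer by pintool; plates held at 37 C and read at set time points.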

[6] = A CellTox Green Cytotoxicity Assay to monitor cytotoxicity in HEK293 cells - 24 hour (AID 1224875); note: nearly all actives have a fitted effect of over 45% in size; note: potency is the fitted concentration of half-maximal effect
Procedure, shortened: as §2

[7] = A CellTox Green Cytotoxicity Assay to monitor cytotoxicity in HepG2 cells - 16 hour (AID 1224876); note: nearly all actives have a fitted effect of over 45% in size; note: potency is the fitted concentration of half-maximal effect
Procedure, shortened: (§5)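 Real-time, homogeneous cytotoxicity readout: dead-cell DNA staining by CellTox Green in HepG2 monolayers, fluorescence measured at timed intervals up to 40 h of continuous compound exposure.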

[8] = qHTS RealTime-Glo MT Cell Viability Assay in HepG2 cells - 32 hour (AID 1224877); note: nearly all actives have a fitted effect of over 55% in size
Procedure, shortened: (§6)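 HepG2 cells (600/well) were dispensed with RealTime-Glo reagents, incubated 5 h at 37 °C, then treated with compounds in DMSO for up to 40 h. Nonlytic NanoLuc luminescence reflecting viable cells was read at each stated time point.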

[9] = A CellTox Green Cytotoxicity Assay to monitor cytotoxicity in HepG2 cells - 24 hour (AID 1224878); note: nearly all actives have a fitted effect of over 45% in size; note: potency is the fitted concentration of half-maximal effect
Procedure, shortened: as §5

[10] = A CellTox Green Cytotoxicity Assay to monitor cytotoxicity in HepG2 cells - 40 hour (AID 1224879); note: nearly all actives have a fitted effect of over 40% in size; note: potency is the fitted concentration of half-maximal effect
Procedure, shortened: as §5

[11] = qHTS RealTime-Glo MT Cell Viability Assay in HEK293 cells - 0 hour (AID 1224880)
Procedure, shortened: as §4

[12] = A CellTox Green Cytotoxicity Assay to monitor cytotoxicity in HEK293 cells - 32 hour (AID 1224881); note: nearly all actives have a fitted effect of over 40% in size; note: potency is the fitted concentration of half-maximal effect
Procedure, shortened: as §2

[13] = A CellTox Green Cytotoxicity Assay to monitor cytotoxicity in HepG2 cells - 0 hour (AID 1224882); note: nearly all actives have a fitted effect of over 35% in size; note: potency is the fitted concentration of half-maximal effect
Procedure, shortened: as §5

[14] = A CellTox Green Cytotoxicity Assay to monitor cytotoxicity in HepG2 cells - 32 hour (AID 1224883); note: nearly all actives have a fitted effect of over 50% in size; note: potency is the fitted concentration of half-maximal effect
Procedure, shortened: as §5

[15] = A CellTox Green Cytotoxicity Assay to monitor cytotoxicity in HEK293 cells - 8 hour (AID 1224884); note: nearly all actives have a fitted effect of over 35% in size
Procedure, shortened: as §2

[16] = qHTS RealTime-Glo MT Cell Viability Assay in HEK293 cells - 24 hour (AID 1224886); note: nearly all actives have a fitted effect of over 50% in size; note: potency is the fitted concentration of half-maximal effect
Procedure, shortened: as §3

[17] = qHTS RealTime-Glo MT Cell Viability Assay in HEK293 cells - 8 hour (AID 1224887); note: nearly all actives have a fitted effect of over 50% in size; note: potency is the fitted concentration of half-maximal effect
Procedure, shortened: as §4

[18] = A CellTox Green Cytotoxicity Assay to monitor cytotoxicity in HEK293 cells - 16 hour (AID 1224888); note: nearly all actives have a fitted effect of over 35% in size; note: potency is the fitted concentration of half-maximal effect
Procedure, shortened: as §2

[19] = qHTS RealTime-Glo MT Cell Viability Assay in HepG2 cells - 0 hour (AID 1224889); note: nearly all actives have a fitted effect of over 50% in size
Procedure, shortened: as §6

[20] = qHTS RealTime-Glo MT Cell Viability Assay in HepG2 cells - 16 hour (AID 1224885); note: nearly all actives have a fitted effect of over 50% in size
Procedure, shortened: as §6
% is set by controls: 0 for no effect and ±100 for the full control effect.

O=Cc1ccc([N+](=O)[O-])cc1
inactive: Potency [1] | Potency [2] | Potency [3] | outcome [4] | max response [5] 7.58% | Potency [6] | Potency [7] | Potency [8] | Potency [9] | Potency [10] | Potency [11] | Potency [12] | Potency [13] | Potency [14] | Potency [15] | Potency [16] | Potency [17] | Potency [18] | Potency [19]

CCOC(OCC)OCC
inactive: Potency [1] | Potency [2] | Potency [3] | outcome [4] | max response [5] -1.36% | Potency [6] | Potency [7] | Potency [8] | Potency [9] | Potency [10] | Potency [11] | Potency [13] | Potency [14] | Potency [15] | outcome [20] | Potency [16] | Potency [17] | Potency [18] | Potency [19]

C=Cc1ccc(C=C)cc1
inactive: Potency [1] | Potency [2] | Potency [3] | outcome [4] | max response [5] 11.4% | Potency [6] | Potency [7] | Potency [8] | Potency [9] | Potency [10] | Potency [11] | Potency [12] | Potency [13] | Potency [14] | outcome [20] | Potency [16] | Potency [17] | Potency [18] | Potency [19]

CCCCCCCCCC(C)C=O (stereo unspecified)
inactive: Potency [1] | Potency [3] | outcome [4] | max response [5] 12% | Potency [8] | Potency [11] | outcome [20] | Potency [16] | Potency [17] | Potency [19]
active: Potency [2] 19.5 µM | Potency [6] 21.9 µM | Potency [7] 24.5 µM | Potency [9] 24.5 µM | Potency [10] 24.5 µM | Potency [12] 21.9 µM | Potency [13] 24.5 µM | Potency [14] 21.9 µM | Potency [18] 21.9 µM

CCCCCCCCS
inactive: Potency [1] | Potency [2] | Potency [3] | outcome [4] | max response [5] 7.45% | Potency [6] | Potency [7] | Potency [8] | Potency [9] | Potency [10] | Potency [11] | Potency [13] | Potency [14] | Potency [15] | outcome [20] | Potency [16] | Potency [17] | Potency [18] | Potency [19]

Sc1nc(S)nc(S)n1
inactive: Potency [1] | Potency [2] | Potency [3] | outcome [4] | max response [5] 5.08% | Potency [6] | Potency [7] | Potency [8] | Potency [9] | Potency [10] | Potency [11] | Potency [12] | Potency [13] | Potency [14] | Potency [15] | Potency [16] | Potency [17] | Potency [18] | Potency [19]

CC(=O)CC/C=C(\C)CC/C=C(\C)CC/C=C(\C)CCC=C(C)C
inactive: Potency [1] | Potency [2] | Potency [3] | outcome [4] | max response [5] 4.5% | Potency [6] | Potency [7] | Potency [8] | Potency [9] | Potency [10] | Potency [11] | Potency [12] | Potency [13] | Potency [14] | Potency [16] | Potency [17] | Potency [18] | Potency [19]

CC(C)Cc1nccs1
inactive: Potency [1] | Potency [2] | Potency [3] | outcome [4] | max response [5] 3.56% | Potency [6] | Potency [7] | Potency [8] | Potency [9] | Potency [10] | Potency [11] | Potency [12] | Potency [13] | Potency [14] | outcome [20] | Potency [16] | Potency [17] | Potency [18] | Potency [19]

Cc1ccc(S(=O)(=O)NC(=O)NC2CCCC2)cc1
inactive: Potency [1] | Potency [2] | Potency [3] | outcome [4] | max response [5] 0.385% | Potency [6] | Potency [7] | Potency [8] | Potency [9] | Potency [10] | Potency [12] | Potency [13] | Potency [14] | Potency [15] | outcome [20] | Potency [16] | Potency [17] | Potency [18] | Potency [19]

C=C(C)C(=O)OCCCCCCCCCCOC(=O)C(=C)C
inactive: Potency [1] | Potency [2] | Potency [3] | outcome [4] | max response [5] -16.4% | Potency [6] | Potency [7] | Potency [8] | Potency [9] | Potency [10] | Potency [11] | Potency [12] | Potency [13] | Potency [14] | outcome [20] | Potency [16] | Potency [17] | Potency [18] | Potency [19]

C/C(=C(\CCO)SS/C(CCO)=C(\C)N(C=O)Cc1cnc(C)nc1N)N(C=O)Cc1cnc(C)nc1N
inactive: Potency [1] | Potency [2] | Potency [3] | outcome [4] | max response [5] 7.21% | Potency [6] | Potency [7] | Potency [8] | Potency [9] | Potency [10] | Potency [11] | Potency [13] | Potency [14] | Potency [15] | Potency [16] | Potency [17] | Potency [18] | Potency [19]

CC(C)NC(=O)c1ccccc1N
inactive: Potency [1] | Potency [2] | Potency [3] | outcome [4] | max response [5] 0.226% | Potency [6] | Potency [7] | Potency [8] | Potency [9] | Potency [10] | Potency [11] | Potency [13] | Potency [14] | outcome [20] | Potency [16] | Potency [17] | Potency [18] | Potency [19]

COc1ccnc2c1CCCCC2S(=O)c1nc2ccccc2[nH]1 (stereo unspecified)
active: Potency [3] 9.52 µM | Potency [5] 7.56 µM | Potency [16] 6.01 µM | Potency [17] 8.49 µM
inactive: Potency [1] | Potency [2] | outcome [4] | Potency [6] | Potency [7] | Potency [8] | Potency [9] | Potency [10] | Potency [11] | Potency [13] | Potency [14] | outcome [20] | Potency [18] | Potency [19]

CCCCCCCCOCCCN
inactive: Potency [1] | Potency [2] | Potency [3] | outcome [4] | max response [5] 2.92% | Potency [6] | Potency [7] | Potency [8] | Potency [9] | Potency [10] | Potency [12] | Potency [13] | Potency [14] | Potency [15] | outcome [20] | Potency [16] | Potency [17] | Potency [18]
